According to the supplement of paper PMC10849652:
Of roughly 8,800 targets only a part is listed; those with a hit were picked by preference. About 0.5% of all pairs of compound and target were hits. Values without a mark were called inactive.

Assays:
Test in all cases: log2 fold change, soluble protein after heating vs DMSO (PISA); higher = thermal stabilisation; K562 lysate, 10 uM; active = over 0.2 and 3.5 SD of the protein, either way, in both replicates (recomputed)
vemurafenib = compound: CCCS(=O)(=O)Nc1ccc(F)c(C(=O)c2c[nH]c3ncc(-c4ccc(Cl)cc4)cc23)c1F [vemurafenib]
In short: (§1)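 K562 pellets were dounce-homogenised in PBS pH 7.4 containing 1 mM MgCl2, and the crude extract, at 1 mg/mL protein, was exposed to 10 μM compound for 30 min. Aliquots were heated for 3 min across 48°C-58°C, pooled, brought to 0.5% NP-40 at 4°C and spun at 21,000xg for 90 min, with the supernatant taken as soluble protein. TMTpro 16plex LC-MS/MS with equalised channel sums quantified that protein. Values are log-two fold changes in thermal stability relative to solvent controls, taken from duplicates.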

[1] = compound: CCCS(=O)(=O)Nc1ccc(F)c(C(=O)c2c[nH]c3ncc(Cl)cc23)c1F
In short: as §1

barasertib = compound: CCN(CCCOc1ccc2c(Nc3cc(CC(=O)Nc4cccc(F)c4)[nH]n3)ncnc2c1)CCOP(=O)(O)O [barasertib]
In short: as §1

[2] = compound: CC[C@@H]1C(=O)N(C)c2cnc(Nc3ccc(C(=O)NC4CCN(C)CC4)cc3OC)nc2N1C1CCCC1
In short: as §1

volasertib = compound: CC[C@@H]1C(=O)N(C)c2cnc(Nc3ccc(C(=O)N[C@H]4CC[C@H](N5CCN(CC6CC6)CC5)CC4)cc3OC)nc2N1C(C)C [volasertib]
In short: as §1

[3] = compound: CCn1c(C(=O)N(C2CC2)C2CC2)cc2c3c(ncn3C)c(Nc3cc(C)n(C)n3)nc21
In short: as §1

[4] = compound: CCn1cc(-c2ccnc3[nH]c(-c4cccc(CN(C)C)c4)cc23)c(-c2ccc(NC(=O)N(C)C)cc2)n1
In short: as §1

[5] = compound: CN1CCC(CNc2ccc3ncc(-c4cccc(OC(F)(F)F)c4)n3n2)CC1
In short: as §1

saracatinib = compound: CN1CCN(CCOc2cc(OC3CCOCC3)c3c(Nc4c(Cl)ccc5c4OCO5)ncnc3c2)CC1 [saracatinib]
In short: as §1

sotrastaurin = compound: CN1CCN(c2nc(C3=C(c4c[nH]c5ccccc45)C(=O)NC3=O)c3ccccc3n2)CC1 [sotrastaurin]
In short: as §1

Chain of UniProt Q9NZN4 (Q9NZN4 whole entry, looked up): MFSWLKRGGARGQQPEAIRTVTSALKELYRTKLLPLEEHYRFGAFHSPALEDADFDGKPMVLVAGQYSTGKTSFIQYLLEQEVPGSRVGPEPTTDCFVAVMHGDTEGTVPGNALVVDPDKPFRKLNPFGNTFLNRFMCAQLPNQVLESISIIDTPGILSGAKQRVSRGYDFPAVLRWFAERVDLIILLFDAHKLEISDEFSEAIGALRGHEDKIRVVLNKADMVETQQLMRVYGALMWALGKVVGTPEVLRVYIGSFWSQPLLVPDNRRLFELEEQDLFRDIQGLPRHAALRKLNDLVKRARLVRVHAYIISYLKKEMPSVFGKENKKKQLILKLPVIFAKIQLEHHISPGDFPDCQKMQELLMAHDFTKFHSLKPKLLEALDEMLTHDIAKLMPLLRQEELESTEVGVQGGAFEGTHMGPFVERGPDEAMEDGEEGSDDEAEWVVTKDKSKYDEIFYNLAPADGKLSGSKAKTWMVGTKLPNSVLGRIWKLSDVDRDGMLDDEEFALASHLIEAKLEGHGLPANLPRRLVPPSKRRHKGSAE
Chain of UniProt Q9UI10 (Q9UI10 whole entry, looked up): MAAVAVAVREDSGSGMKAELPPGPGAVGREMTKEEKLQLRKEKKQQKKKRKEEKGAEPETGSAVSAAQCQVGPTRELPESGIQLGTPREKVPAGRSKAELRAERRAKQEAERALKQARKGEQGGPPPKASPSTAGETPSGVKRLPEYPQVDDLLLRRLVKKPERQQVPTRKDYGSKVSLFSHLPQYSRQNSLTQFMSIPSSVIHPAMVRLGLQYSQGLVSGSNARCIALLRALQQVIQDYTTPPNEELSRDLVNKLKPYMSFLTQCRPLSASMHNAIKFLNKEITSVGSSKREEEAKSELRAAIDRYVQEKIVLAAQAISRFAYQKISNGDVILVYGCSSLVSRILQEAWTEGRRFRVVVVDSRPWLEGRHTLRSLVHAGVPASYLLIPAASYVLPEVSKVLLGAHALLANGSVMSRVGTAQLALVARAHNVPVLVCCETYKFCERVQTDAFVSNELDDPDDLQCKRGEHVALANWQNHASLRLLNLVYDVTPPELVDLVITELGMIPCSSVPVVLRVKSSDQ
Chain of UniProt O95571 (O95571 whole entry, looked up): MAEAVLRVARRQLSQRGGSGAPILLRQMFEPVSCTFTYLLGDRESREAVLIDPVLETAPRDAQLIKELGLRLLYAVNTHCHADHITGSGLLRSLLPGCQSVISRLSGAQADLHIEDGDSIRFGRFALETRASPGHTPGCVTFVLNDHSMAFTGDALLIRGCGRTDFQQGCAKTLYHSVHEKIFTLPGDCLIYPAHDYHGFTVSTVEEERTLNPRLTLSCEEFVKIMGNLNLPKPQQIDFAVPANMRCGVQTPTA
Chain of UniProt A6NHQ2 (A6NHQ2 whole entry, looked up): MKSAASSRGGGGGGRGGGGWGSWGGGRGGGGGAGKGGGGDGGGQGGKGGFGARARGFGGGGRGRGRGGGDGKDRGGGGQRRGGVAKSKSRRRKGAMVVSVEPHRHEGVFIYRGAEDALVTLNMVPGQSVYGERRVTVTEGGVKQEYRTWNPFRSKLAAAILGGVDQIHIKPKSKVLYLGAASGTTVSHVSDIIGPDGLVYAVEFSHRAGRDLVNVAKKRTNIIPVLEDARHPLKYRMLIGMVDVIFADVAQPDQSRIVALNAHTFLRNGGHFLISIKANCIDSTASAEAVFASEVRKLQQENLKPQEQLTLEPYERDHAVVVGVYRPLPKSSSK
Chain of UniProt Q9Y613 (Q9Y613 whole entry, looked up): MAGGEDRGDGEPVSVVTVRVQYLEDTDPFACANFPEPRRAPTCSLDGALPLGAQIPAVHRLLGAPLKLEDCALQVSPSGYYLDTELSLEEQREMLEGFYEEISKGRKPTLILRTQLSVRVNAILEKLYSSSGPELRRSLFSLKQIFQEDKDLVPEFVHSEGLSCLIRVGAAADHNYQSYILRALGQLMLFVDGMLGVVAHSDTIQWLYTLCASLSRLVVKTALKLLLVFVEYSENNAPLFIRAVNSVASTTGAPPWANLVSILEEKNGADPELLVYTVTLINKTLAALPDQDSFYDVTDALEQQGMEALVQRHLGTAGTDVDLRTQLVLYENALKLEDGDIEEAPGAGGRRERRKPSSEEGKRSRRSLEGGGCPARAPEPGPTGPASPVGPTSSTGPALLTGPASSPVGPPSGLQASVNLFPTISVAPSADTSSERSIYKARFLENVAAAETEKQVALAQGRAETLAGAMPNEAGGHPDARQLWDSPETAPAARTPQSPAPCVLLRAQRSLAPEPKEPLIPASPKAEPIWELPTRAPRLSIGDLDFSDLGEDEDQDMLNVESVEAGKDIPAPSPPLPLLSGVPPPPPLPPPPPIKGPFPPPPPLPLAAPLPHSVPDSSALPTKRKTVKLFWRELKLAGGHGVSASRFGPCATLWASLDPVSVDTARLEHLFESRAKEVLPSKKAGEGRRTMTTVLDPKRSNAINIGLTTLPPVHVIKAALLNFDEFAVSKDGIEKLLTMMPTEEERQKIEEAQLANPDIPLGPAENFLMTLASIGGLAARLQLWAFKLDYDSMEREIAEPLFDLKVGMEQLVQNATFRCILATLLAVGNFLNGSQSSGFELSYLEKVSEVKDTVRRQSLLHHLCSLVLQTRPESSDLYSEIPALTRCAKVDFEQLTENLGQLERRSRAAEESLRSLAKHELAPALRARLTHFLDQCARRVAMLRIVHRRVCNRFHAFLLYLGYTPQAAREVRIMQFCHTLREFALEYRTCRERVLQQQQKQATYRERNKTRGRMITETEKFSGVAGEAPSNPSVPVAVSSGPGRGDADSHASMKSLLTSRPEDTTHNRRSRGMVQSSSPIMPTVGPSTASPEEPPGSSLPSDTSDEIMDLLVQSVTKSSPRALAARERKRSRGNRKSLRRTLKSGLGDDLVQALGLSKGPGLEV
Chain of UniProt Q15717 (Q15717 whole entry, looked up): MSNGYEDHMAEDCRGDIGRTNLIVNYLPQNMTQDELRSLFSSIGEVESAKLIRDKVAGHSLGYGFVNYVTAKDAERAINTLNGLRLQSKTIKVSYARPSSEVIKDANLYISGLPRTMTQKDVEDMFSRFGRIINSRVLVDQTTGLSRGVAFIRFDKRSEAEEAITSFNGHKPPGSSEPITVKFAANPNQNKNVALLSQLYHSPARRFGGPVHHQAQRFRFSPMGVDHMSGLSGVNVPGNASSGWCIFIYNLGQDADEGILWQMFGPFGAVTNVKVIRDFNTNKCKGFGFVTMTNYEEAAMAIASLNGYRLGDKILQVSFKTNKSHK
Chain of UniProt Q9NV70 (Q9NV70 whole entry, looked up): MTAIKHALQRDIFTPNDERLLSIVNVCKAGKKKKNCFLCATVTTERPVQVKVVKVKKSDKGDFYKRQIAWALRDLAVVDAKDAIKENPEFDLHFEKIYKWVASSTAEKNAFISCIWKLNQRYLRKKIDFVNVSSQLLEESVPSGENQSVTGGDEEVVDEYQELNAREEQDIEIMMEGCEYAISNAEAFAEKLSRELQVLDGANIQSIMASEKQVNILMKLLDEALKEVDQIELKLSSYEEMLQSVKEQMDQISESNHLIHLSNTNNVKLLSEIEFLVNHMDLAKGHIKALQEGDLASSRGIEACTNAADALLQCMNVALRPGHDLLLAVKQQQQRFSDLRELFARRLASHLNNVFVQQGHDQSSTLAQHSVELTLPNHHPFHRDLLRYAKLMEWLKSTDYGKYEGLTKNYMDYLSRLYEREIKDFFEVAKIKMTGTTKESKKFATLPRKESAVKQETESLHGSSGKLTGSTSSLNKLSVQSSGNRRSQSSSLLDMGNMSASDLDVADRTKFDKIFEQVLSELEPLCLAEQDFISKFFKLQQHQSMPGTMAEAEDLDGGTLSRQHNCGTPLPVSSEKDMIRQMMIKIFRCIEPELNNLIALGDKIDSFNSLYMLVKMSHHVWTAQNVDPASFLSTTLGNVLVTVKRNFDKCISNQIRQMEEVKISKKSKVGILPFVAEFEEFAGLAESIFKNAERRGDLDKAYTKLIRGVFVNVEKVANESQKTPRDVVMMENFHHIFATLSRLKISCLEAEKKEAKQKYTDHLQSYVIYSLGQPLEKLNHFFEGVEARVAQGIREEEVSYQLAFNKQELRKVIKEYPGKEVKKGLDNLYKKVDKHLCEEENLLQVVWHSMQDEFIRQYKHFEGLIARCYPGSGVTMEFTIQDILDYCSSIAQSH
Chain of UniProt Q06547 (Q06547 whole entry, looked up): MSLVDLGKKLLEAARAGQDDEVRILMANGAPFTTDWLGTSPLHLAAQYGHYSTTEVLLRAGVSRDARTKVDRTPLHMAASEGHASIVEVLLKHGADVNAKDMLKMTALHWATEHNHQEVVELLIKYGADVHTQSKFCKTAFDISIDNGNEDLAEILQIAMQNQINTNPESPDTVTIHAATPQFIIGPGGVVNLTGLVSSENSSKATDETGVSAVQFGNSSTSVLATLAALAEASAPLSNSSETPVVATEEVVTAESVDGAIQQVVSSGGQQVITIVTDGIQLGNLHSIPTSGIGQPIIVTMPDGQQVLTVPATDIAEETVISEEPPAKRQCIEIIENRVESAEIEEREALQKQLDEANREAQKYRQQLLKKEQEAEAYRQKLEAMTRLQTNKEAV
Chain of UniProt Q10471 (Q10471 whole entry, looked up): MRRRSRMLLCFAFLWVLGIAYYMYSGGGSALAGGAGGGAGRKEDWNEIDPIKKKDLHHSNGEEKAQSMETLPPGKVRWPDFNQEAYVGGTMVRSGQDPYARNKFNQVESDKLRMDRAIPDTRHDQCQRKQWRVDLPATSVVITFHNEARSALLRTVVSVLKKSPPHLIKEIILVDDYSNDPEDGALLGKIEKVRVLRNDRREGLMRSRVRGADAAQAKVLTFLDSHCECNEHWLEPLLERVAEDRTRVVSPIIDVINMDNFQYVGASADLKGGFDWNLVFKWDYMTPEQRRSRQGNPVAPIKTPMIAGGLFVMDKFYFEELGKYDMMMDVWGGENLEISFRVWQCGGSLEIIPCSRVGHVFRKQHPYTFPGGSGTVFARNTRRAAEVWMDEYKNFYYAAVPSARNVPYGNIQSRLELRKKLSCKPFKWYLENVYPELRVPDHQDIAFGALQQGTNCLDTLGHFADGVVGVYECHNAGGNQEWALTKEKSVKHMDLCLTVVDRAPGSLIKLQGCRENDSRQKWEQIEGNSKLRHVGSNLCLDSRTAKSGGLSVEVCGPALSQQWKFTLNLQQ

Row | Target | log2 fold change (vemurafenib) | log2 fold change [1] | log2 fold change (barasertib) | log2 fold change [2] | log2 fold change (volasertib) | log2 fold change [3] | log2 fold change [4] | log2 fold change [5] | log2 fold change (saracatinib) | log2 fold change (sotrastaurin)
1 | EIF2B5 (UniProt Q13144) | -0.007 | 0.019 | 0.013 | -0.012 | -0.027 | 0.021 | -0.065 | -0.057 | 0.009 | 0.038
2 | FMNL1 isoform 3 (UniProt O95466) | 0.022 | -0.008 | -0.002 | 0.028 | -0.088 | -0.035 | 0.026 | -0.032 | 0.007 | -0.006
3 | DST (UniProt Q03001) | 0.23 | 0.021 | 0.083 | 0.021 | -0.045 | -0.073 | -0.174 | 0.076 | 0.052 | -0.024
4 | FLT4 (UniProt P35916) | -0.069 | -0.046 | -0.036 | -0.031 | -0.042 | 0.135 | 0.018 | 0.08 | -0.036 | 
5 | EWSR1 isoform 5 (UniProt Q01844) | 0.033 | -0.023 | -0.013 | 0.039 | 0.045 | -0.006 | -0.019 | 0.021 | -0.017 | 0.037
6 | GALK1 isoform 2 (UniProt P51570) | 0.024 | 0.01 | 0.031 | 0.003 | -0.054 | -0.009 | 0.085 | -0.055 | -0.011 | 0.031
7 | FECH isoform 2 (UniProt P22830) | 0.363 | -0.891 (active) | -0.082 | 0.477 | 0.078 | -0.03 | 0.128 | 0.699 | -0.287 | 0.014
8 | GALNT2 (UniProt Q10471) | 0.013 | 0.014 | 0.003 | -0.014 | 0.002 | 0.042 | 0.065 | 0.035 | -0.004 | 0.016
9 | EHD2 (UniProt Q9NZN4) | 0.046 | 0 | 0.022 | 0.007 | -0.111 | 0.005 | 0.016 | -0.066 | 0.075 | 0.017
10 | ENO2 (UniProt P09104) | 0.05 | 0.008 | -0.132 | 0.044 | 0.046 | -0.069 | -0.231 | 0.319 (active) | 0.06 | 0.034
11 | FBLL1 (UniProt A6NHQ2) | 0.081 | 0.019 | 0.107 | 0.003 | -0.041 | -0.014 | -0.307 (active) | 0.046 | -0.075 | 0.056
12 | FCHO1 (UniProt O14526) | 0.023 | 0.033 | 0.02 | 0.023 | -0.062 | -0.026 | -0.053 | -0.004 | 0.006 | -0.015
13 | ENGASE (UniProt Q8NFI3) | 0.034 | 0.05 | 0.003 | 0 | -0.035 | -0.031 | 0.028 | 0.052 | -0.019 | -0.008
14 | ESYT2 (UniProt H7BXI1) | -0.047 | -0.044 | 0.046 | -0.065 | -0.036 | -0.009 | 0.037 | -0.068 | 0.033 | -0.003
15 | ELAVL1 isoform 2 (UniProt Q15717) | 0.035 | 0.024 | -0.013 | -0.03 | -0.029 | 0.035 | 0.013 | -0.083 | -0.001 | 0.024
16 | FNBP1L (UniProt Q5T0N5) | 0.003 | 0.029 | 0.167 | -0.085 | -0.068 | -0.013 | -0.024 | -0.019 | -0.013 | 0.048
17 | ETHE1 (UniProt O95571) | -0.018 | 0.022 | 0.076 | -0.013 | -0.017 | -0.007 | 0.044 | 0.003 | 0.001 | -0.004
18 | EXOC1 (UniProt Q9NV70) | 0 | 0.027 | 0.051 | -0.106 | -0.03 | 0.082 | 0.053 | -0.119 | 0 | 0.02
19 | EIF2B4 isoform 2 (UniProt Q9UI10) | -0.034 | 0.02 | 0.006 | -0.038 | -0.017 | -0.004 | -0.02 | 0.002 | 0.006 | -0.004
20 | GGA2 (UniProt Q9UJY4) | -0.003 | 0.011 | 0.073 | -0.005 | -0.048 | 0.032 | -0.02 | -0.088 | 0.025 | 0.041
21 | FKBP1A (UniProt P62942) | -0.138 | -0.028 | 0.092 | 0.107 | 0.163 | -0.036 | -0.854 (active) | 0.146 | 0.052 | -0.017
22 | DUS3L (UniProt Q96G46) | -0.055 | 0.004 | -0.038 | -0.025 | 0.005 | -0.043 | 0.246 (active) | -0.048 | 0.021 | 0.033
23 | GABPB1 (UniProt Q06547) | -0.05 | 0.01 | 0.014 | -0.024 | 0.025 | 0.006 | 0.193 | -0.199 | 0.057 | 0.023
24 | EEF1AKMT4 (UniProt P0DPD7) | 0.135 | 0.008 | 0.126 | -0.025 | -0.072 | -0.035 | -0.129 | 0.052 | -0.033 | -0.004
25 | EEF1A1, A0A087WVQ9 | 0.011 | 0.047 | -0.069 | 0.027 | -0.003 | -0.026 | -0.016 | -0.12 | 0.077 | 0.013
26 | FOXJ3 (UniProt Q9UPW0) | 0.111 | 0.124 | 0.038 | 0.054 | -0.096 | 0.02 | 0.032 | -0.08 | 0.023 | 0.018
27 | GCN1 (UniProt Q92616) | 0.025 | 0.004 | 0.061 | -0.107 | -0.084 | 0.082 | -0.05 | -0.07 | 0.015 | -0.006
28 | FHOD1 (UniProt Q9Y613) | -0.018 | 0.018 | 0.042 | -0.05 | -0.034 | 0.048 | 0.013 | -0.017 | 0.015 | 0.036
29 | FAM83D (UniProt Q9H4H8) | -0.015 | 0 | 0.074 | 0.045 | -0.047 | -0.01 | -0.052 | 0.029 | -0.008 | 0.032
30 | GAMT (UniProt Q14353) | 0.037 | 0.045 | 0.112 | 0.036 | 0.007 | 0.011 | 0.003 | -0.029 | -0.014 | 0.018
